These results are taken from PubChem BioAssay AID1508607 (The Scripps Research Institute Molecular Screening Center, 2020).

About 20 (0.9%) of roughly 2,300 compounds were called active.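 Rule for the calls: active = mean percent activation across replicates above the counterscreen hit cutoff of 9.17%; inactive = the rest.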 What follows is part of a selection rich in actives, with near analogues and random picks from the rest.

In the experiment the target is Glucose-dependent insulinotropic receptor (Homo sapiens) (UniProt Q8TDV5). Description: GPR119 activators in beta-arrestin cells, confirmation, counter-screen for GPR151 activator project, cell-based, PathHunter beta-arrestin, luminescence, set 2 (AID 1508607).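 Note: 0% = median of sample wells and 100% = wells given EA reagent.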 As to conditions: 90 min, at 11.2 µM, active compounds read high. (In general: Counterscreens check selectivity or assay interference.)
Chain of Glucose-dependent insulinotropic receptor (Homo sapiens) (Q8TDV5 whole entry, looked up): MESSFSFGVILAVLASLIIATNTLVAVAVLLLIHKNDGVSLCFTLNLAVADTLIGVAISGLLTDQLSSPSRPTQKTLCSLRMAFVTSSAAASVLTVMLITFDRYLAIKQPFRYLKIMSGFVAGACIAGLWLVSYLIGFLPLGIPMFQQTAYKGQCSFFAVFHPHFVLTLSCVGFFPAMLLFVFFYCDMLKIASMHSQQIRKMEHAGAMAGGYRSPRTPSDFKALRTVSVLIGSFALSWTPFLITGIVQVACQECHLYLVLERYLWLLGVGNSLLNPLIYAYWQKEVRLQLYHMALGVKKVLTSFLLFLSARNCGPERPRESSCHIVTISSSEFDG
For `CCc1ccc(NC(=O)Cn2nnc(C(=O)OC)c2C(=O)OC)cc1`, the activation was -0.08% (inactive).
For `CCOc1ccc(-c2nc(CSCC(=O)NCC3CCCO3)c(C)o2)cc1` (stereo not given), the activation was 0.12% (inactive).
Regarding `COc1cc(S(=O)(=O)N2CCN(c3ccc(C)c(C)c3)CC2)ccc1F`, the activation was 1.41% (inactive).
Then `CCC(C)NC(=O)c1cc(=O)[nH]c2ccc(Br)cc12` (stereo not given), with 47.8% (active); and `O=C(CSc1ccc2nnc(-c3ccncc3)n2n1)Nc1ccc(C(F)(F)F)cc1`, with -0.42% (inactive).
In the case of `O=C(NCCO)C(=O)Nc1cccc(Cl)c1Cl` it was 1.5% (inactive).
With `CCC(=O)Nc1ccc(NC(=O)CSc2nc3c(c(=O)n(C)c(=O)n3C)n2C)cc1`, the activation is -0.37% (inactive).
On to `COc1ccc(CNC(=O)C(NS(=O)(=O)c2ccc3c(c2)oc(=O)n3C)C(C)C)cc1` (stereo not given), for which the activation was -0.7% (inactive).
Then `CC1(C(=O)NCC2Cc3cccc(-c4ncccn4)c3O2)CC1` (stereo not given), with 1.78% (inactive).
With `COc1cc2nc(SCC(N)=O)n3nc(CCn4nc(C)cc4C)nc3c2cc1OC`, the activation is 1.45% (inactive).
For the molecule `CCN1CCC(N(Cc2ccc(F)cc2)C(=O)Nc2ccccc2F)CC1`, the activation was -1.27% (inactive).
As to `CCc1c(C(=O)N2CCN(c3cccc(Cl)c3)CC2)[nH]c(C)c1C(C)=O`, the activation is 20.1% (active).
Consider `COc1ccc(C(=O)NCC2(c3ccccc3)CCCC2)cc1[N+](=O)[O-]`, for which the activation is -1.92% (inactive).
Turning to `C/C(=N/NC(=O)CNC(=O)c1ccccc1F)c1cccc([N+](=O)[O-])c1`, the activation was -2.45% (inactive).
In the case of `CC(C)(C)NC(=S)Nc1cccc(F)c1` it was 6.02% (inactive); in that of `COc1ccc(N(C(=O)C(C)Oc2ccccc2)C2C=CS(=O)(=O)C2)c(OC)c1` (stereo not given), -0.94% (inactive); in that of `CCOC(=O)CCCN(Cc1ccc(F)cc1)S(=O)(=O)c1ccc(F)c(C)c1`, 0.45% (inactive).
Then `Cc1nc2n(n1)C(c1ccc(Cl)cc1)C=C(c1ccc(Cl)cc1)N2` (stereo not given), with -0.05% (inactive).
Regarding `COc1ccc(-c2nc(-c3ccc(NC(=O)c4ccc(Br)o4)cc3)no2)cc1OC`, the activation was 14.8% (active).
In the case of `COc1ccc(-n2ncc3c(Nc4ccc(C(C)C)cc4)ncnc32)cc1` it was 9.19% (active); in that of `COc1ccc(C(=O)N/N=C/c2ccc(O)cc2O)cc1OC`, 1.94% (inactive); in that of `CC(=O)Cc1nsc(Nc2cccc(Cl)c2C)n1`, 6.59% (inactive).
Consider `COCC1CCN(c2nc3nonc3nc2NC2CCCC2)CC1`, for which the activation is 2.9% (inactive).
With `O=C1CCCN1CCCNc1nc(-c2cccc(Cl)c2)c2c(n1)-c1ccccc1OC2`, the activation was -1.27% (inactive).
As for `O=C(CCc1nnc2n(Cc3ccccc3)c(=O)c3ccccc3n12)NCCN1CCCC1`, the activation is -0.83% (inactive).
